Hit rate of the full screen: of about 420,000 compounds, about 64,000 (15%) were called active. Roughly 27% stayed inconclusive and do not appear here. Calls come from the whole dose curve; as a rule, active = well fitted inhibition curve with a large enough effect; inconclusive = small, poorly fitted or top-dose-only effect; inactive = flat fitted curve, though single readings scatter. The list is a sample of the results. Where a call stands in place of a potency, no number is given.
Potency is the fitted concentration of half-maximal effect.

This assay is described as follows: qHTS for Inhibitors of human tyrosyl-DNA phosphodiesterase 1 (TDP1): qHTS in cells in absence of CPT. Note: nearly all actives have a fitted effect of over 55% in size. The note with it: DT40 Tdp1-/- hTDP1 cells, no CPT, ATP luminescence, 48 h; activity change, negative = growth inhibition: at 46.2 µM (top of the series). An excerpt: Human tyrosyl-DNA phosphodiesterase 1 (TDP1) is a novel repair gene, and we propose to use it as a new target for anticancer drug development. TDP1 is not an essential protein, but under treatment with topoisomerase I poison (camptothecin: CPT), TDP1 works as a critical factor for cell survival. To directly identify novel TDP1 inhibitors active in a cellular environment, we have knocked-out the Tdp1 gene in chicken DT40 cells (Tdp1-/-) and generated a complemented counterpart cells that contains a stable transfection of the human TDP1 gene (Tdp1-/-;hTDP1 cells). For the primary screen, Tdp1-/-;hTDP1 cells will be exposed to small molecules in the presence or absence of CPT, and their growth kinetics will be evaluated after 48 hours by measuring ATP activity. […] The hit compounds will then be evaluated in the presence or absence of CPT using Tdp1-/- cells. […] In tertiary assays, biochemical gel-based assays will be used to assess whether the hit compounds specifically target TDP1.
To this end, we have screened this cell line against the MLSMR in two primary screens. In one screen we add CPT and in the other we screen in the absence of CPT; this AID represents the screen where CPT was absent.
NIH Chemical Genomics Center [NCGC]
NIH Molecular Libraries Probe Centers Network [MLPCN]
Assay Submitter (PI): Yves Pommier, NCI
DT40-hTDP1 cells without 20 nM Camptothecin (add 20 microL of DMSO in 1 L of cell culture medium) were dispensed at 400 cells/5microL/well in tissue culture treated 1536-well white wall/solid bottom assay plates (Greiner Bio-One North America, NC, U.S.A.) using a Multidrop Combi 8 channel dispenser (Thermo Fisher, Waltham, MA, USA). 23 nL compounds and controls were transferred using the pin tool (Kalypsys, San Diego, CA, USA) to the assay plates. The assay plates were then incubated at 37 masculineC for a minimum 48 hr. Three microL of Cell Titer Glo solution was added to the plates and incubated at RT in dark for 30 min. Luminescence was read using ViewLux (Perkin Elmer) with 1 sec exposure slow speed, high gain and 2x binning.
On the technique in general: Quantitative high-throughput screening tests each substance at several concentrations.
On to `COc1cc(C(C)=O)ccc1OC(=O)CN1C(=O)c2ccccc2C1=O`, for which the Potency entry is “inactive”.
In the case of `CCCc1cc(=O)[nH]c(SCc2cc(=O)oc3c(C)c(C)ccc23)n1`, the Potency entry was “inactive”.
To `CCCCNC(=O)OC1CC2CC1[C@H]1CCCCN1C2=O` (stereo partly specified) belongs “inactive”; to `CC1=CC2=NC(=O)/C(=C/c3coc4ccccc4c3=O)C(=N)N2O1`, “inactive”; to `O=C1OC(Oc2ccc(Br)cc2)(c2ccccc2)c2ccccc21` (stereo unspecified), “inactive”.
The value for `COc1ccccc1C(=O)Nc1ccc(OCc2nnc3c4ccccc4c(C)nn23)cc1` was 13 µM (active).
Regarding `O=C(Nc1nnc([C@H]2C[C@H](O)[C@@H](CO)O2)s1)c1cccc(Cl)c1`, the Potency entry is “inactive”.
To `O=C(Nc1ccccc1C(=O)N1CCCCCC1)c1ccccc1Cl` belongs “inactive”; to `CCC(=O)N1c2ccccc2CC1C(=O)N1CCN(c2ccccc2)CC1` (stereo unspecified), “inactive”.
For the molecule `Cc1cccc(N(C(=O)c2csnn2)C(C(=O)NCc2ccccc2)c2ccncc2)c1` (stereo unspecified), the Potency result is “inactive”.
The value for `COc1cccc(/C=N/Nc2ncc(C(F)(F)F)cc2Cl)c1O` was 4.11 µM (active); that for `Cc1ccc(-c2ccnc3nc(Sc4ncc(C(F)(F)F)cc4Cl)nn23)cc1` was “inactive”; that for `O=C1CCC/C=C/C[C@@H](CC(=O)N(CCO)Cc2ccccc2)C(=O)NC[C@H](c2ccccc2)O1` was “inactive”.
Take `CC1(C)CN(c2ccc(-c3ccnc4ncnn34)cc2)C1=O`: the Potency result was “inactive”.
Turning to `CCOc1ccc(CC(=O)NC2CCN(Cc3ccccc3)CC2)cc1`, the Potency result was “inactive”.
The value for `CC(=O)Nc1ccc(S(=O)(=O)N2CCN(S(=O)(=O)c3cccs3)CC2)cc1` was “inactive”; that for `CN1CCN(c2ccc(NC(=O)c3ccc4c(c3)OCCO4)cc2Cl)CC1` was “inactive”; that for `CCOCCCNC(=O)c1c[nH]c2cc(C)ccc2c1=O` was “inactive”.
The value for `COc1ccc(CN2CN(C3CCCC3)CSC2=S)cc1` was 4.61 µM (active); that for `COc1ccc(-c2cc(C(=O)N(C)Cc3ccccc3)c3ccccc3n2)cc1` was 14.6 µM (active).
As to `O=C(COc1ccc(Cl)cc1)NCCC1=CCCCC1`, the Potency entry is “inactive”.
To `COCCn1c(SCC(=O)Nc2nc(C)cs2)nnc1C(C)C` belongs “inactive”.
`O=C(CCN1C(=O)c2ccccc2C1=O)NCCN1CCOCC1`: the Potency result was “inactive”.
The value for `CNC1(c2nnnn2-c2c(C)cccc2C)CCOC(C)(C)C1` (stereo unspecified) was “inactive”; that for `Cc1ccc(NC(=O)C(CC(=O)O)C2CCCO2)c(C)c1` (stereo unspecified) was “inactive”; that for `CC[n+]1c(C)n(-c2ccccc2)c2ccc(NC(C)=O)cc21` was 2.59 µM (active).
On to `O=C(Nc1cccc(S(=O)(=O)N2CCCC2)c1)c1cncc(Br)c1`, for which the Potency was 13 µM (active).
To `CCOC(=O)N1CCN(C(=O)C2CCN(Cc3ccc(OC)cc3OC)CC2)CC1` belongs “inactive”; to `COC(=O)c1sc(-c2ccc(C(C)(C)C)cc2)cc1NC(=O)/C=C/C(=O)O`, 4.61 µM (active).
As to `Cc1csc(NC(=S)Nc2cccc(Cl)c2)n1`, the Potency was 4.61 µM (active).
As for `Cc1ccc(/C=N/NC(=O)CNC(=O)COc2ccccc2)o1`, the Potency entry is “inactive”.
To `Cc1cc(NC(=O)/C=C/C(=O)N(c2ccccc2C)C(C(=O)NC2CCCC2)c2ccc(F)cc2)no1` (stereo unspecified) belongs 23.1 µM (active).
To `CCN(CC)S(=O)(=O)c1cccc(-c2n[nH]c(=S)n2/N=C/c2ccc(C(=O)OC)cc2)c1` belongs “inactive”; to `O=C(CN1C(=O)NC2(CCCCC2)C1=O)NCCc1c[nH]c2ccccc12`, “inactive”; to `CN1CCc2c(sc3c2c(NCc2ccco2)nc2nnnn23)C1`, 18.4 µM (active).
To `Cc1ccc(C)c(SCc2nc3sc(C(=O)O)c(C)c3c(=O)[nH]2)c1` belongs “inactive”; to `COc1ccc(CCOC(=O)CNC(=O)c2ccc(Cl)cc2Cl)cc1`, “inactive”; to `Nc1nc(SCC(=O)Nc2cc(C(F)(F)F)ccc2Cl)[nH]c(=O)c1NC(=O)c1ccco1`, “inactive”.
Take `Cc1c(O)cc(O)c2c(=O)c(-c3ccc(O)cc3)coc12`: the Potency result was “inactive”.
To `Cc1ccc(S(=O)(=O)N/N=C\c2cc3c(cc2[N+](=O)[O-])OCO3)cc1` belongs 18.4 µM (active); to `O=C(CN1C2=NCCN2c2ccccc21)c1cccs1`, “inactive”.
In the case of `CSCCC(NS(=O)(=O)c1ccc2c(c1)oc(=O)n2C)C(=O)NCc1ccccc1` (stereo unspecified), the Potency result is “inactive”.
As for `Cc1occc1C(=O)N1CCCc2ccccc21`, the Potency entry was “inactive”.
Regarding `Cc1ccc(Oc2ccc3c(c2)C(=O)N(c2cccc4cccnc24)C3=O)cc1`, the Potency entry was “inactive”.
Turning to `CC(=O)Nc1nc2ccccc2n1Cc1ccc(C)cc1`, the Potency is 13 µM (active).
On to `O=C(COC(=O)c1cccnc1Cl)Nc1ccc(S(=O)(=O)N2CCOCC2)cc1`, for which the Potency result is “inactive”.
With `CC(C)OC(=O)Cn1nc(C(F)(F)F)c2c1CCCC2`, the Potency entry was “inactive”.
The value for `O=C(c1cc(-c2ccc(O)cc2)on1)N1CCCc2ccccc21` was “inactive”.
To `O=C1OCCOC2CCCc3oc(-c4ccccc4)c1c32` (stereo unspecified) belongs “inactive”; to `Cc1c(C(=O)N(C)C)sc2c1c(=O)n(-c1ccc(F)cc1)c(=O)n2CC(=O)N(C)c1ccccc1`, “inactive”.
As to `Cc1cc(C(=O)COC(=O)c2cccs2)c(C)n1-c1c(C)n(C)n(-c2ccccc2)c1=O`, the Potency result was “inactive”.
`CCOC(=O)c1c(C)nc2c(c1C)c(=O)oc1ccccc12`: the Potency entry was “inactive”.
In the case of `COC(=O)c1ccc(OCC(=O)NC(C)(C)C)cc1`, the Potency entry was “inactive”.
To `Cc1ccc(S(=O)(=O)NC(=O)N2CCCN(Cc3ccc(F)cc3)CC2)cc1` belongs “inactive”; to `CS(=O)(=O)Nc1ccc(C(=O)N2CCCC2)cc1`, “inactive”; to `CC(C)C(=O)Nc1ccc2oc(=O)ccc2c1`, “inactive”.
The value for `O=C(Nc1ccc(-c2csc(Nc3cccc(C(F)(F)F)c3)n2)cc1)c1cccc(C(F)(F)F)c1` was 6.51 µM (active); that for `O=C(Nc1ccccn1)C1CCN(S(=O)(=O)c2ccc3c(c2)OCCO3)CC1` was “inactive”; that for `Clc1ccc(-c2ncc3ccccn23)c(Cl)c1` was “inactive”.
The value for `COc1cc(C(=S)NC2CCCCC2)ccc1O` was “inactive”.
`O=C(CN1CCN(C2CCCCC2)CC1)Nc1ccccc1N1CCCCC1`: the Potency was 22.4 µM (active).
Regarding `Cc1nc(C(F)(F)F)ccc1C(=O)N1CCC1(C)C(=O)NS(=O)(=O)c1ccc(F)cc1F` (stereo unspecified), the Potency entry was “inactive”.
Consider `CCOc1ccc(CCNC(=O)COC(=O)c2ccc(F)c(S(=O)(=O)N3CCOCC3)c2)cc1OCC`, for which the Potency entry is “inactive”.
The value for `Cc1ccc(C)c(Cn2c(=O)n(CCC(=O)NCc3ccc4c(c3)OCO4)c(=O)c3sccc32)c1` was “inactive”.
Regarding `N#Cc1ccccc1S(=O)(=O)N1CCN(Cc2c(O)ccc3ccccc23)CC1`, the Potency entry was “inactive”.
To `CCOc1ccc(CCN2C(=O)c3cccnc3C2=O)cc1OCC` belongs “inactive”; to `O=C(CCC(=O)N1CC2CCCN2c2ccccc21)NCc1ccccc1Cl` (stereo unspecified), 16.4 µM (active); to `CCn1cc(CNC(=O)c2cc([N+](=O)[O-])c(C)c([N+](=O)[O-])c2)cn1`, “inactive”.
With `CCCNC(=O)C1CC(=O)N(c2ccc(OCC(=O)Nc3cccc(C)c3C)cc2)C1` (stereo unspecified), the Potency result was “inactive”.
For the molecule `Clc1ccc(-n2nnnc2CN2CCCCC2)cc1Cl`, the Potency entry was “inactive”.
The value for `CC(C)Cc1nnc(NC(=O)CCc2ccccc2)s1` was “inactive”.

(Values after PubChem BioAssay AID686978 (National Center for Advancing Translational Sciences (NCATS), 2013).)
